VP16 counter: counter-screen for ROR gamma inhibitors: Gal4-VP16 reporter | Drosophila S2 Gal4-VP16 UAS-luciferase, luminescence, 20 h | Potency, µM (series often up to 53.6 µM), for inactives: at the top dose activity, negative = inhibition, most hits filed as inhibitors | 310,000 compounds, 3.5% hits;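 further: Gal4-VP16 expression switched on by copper sulfate through the metallothionein promoter; nearly all actives have a fitted effect of over 50% in size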
RORg inh: inhibitors of mouse ROR gamma transcriptional activity; Drosophila S2 Gal4-RORgamma UAS-luciferase reporter, 20 h; Potency, µM (series often up to 53.6 µM), without a hit: at the top dose activity change, negative = inhibition, hits mostly inhibitors; 310,000 compounds, 5.4% hits; AID 2551; further: nearly all actives have a fitted effect of over 60% in size
Target sequence (P51450 whole entry, looked up, the tested form may be a part): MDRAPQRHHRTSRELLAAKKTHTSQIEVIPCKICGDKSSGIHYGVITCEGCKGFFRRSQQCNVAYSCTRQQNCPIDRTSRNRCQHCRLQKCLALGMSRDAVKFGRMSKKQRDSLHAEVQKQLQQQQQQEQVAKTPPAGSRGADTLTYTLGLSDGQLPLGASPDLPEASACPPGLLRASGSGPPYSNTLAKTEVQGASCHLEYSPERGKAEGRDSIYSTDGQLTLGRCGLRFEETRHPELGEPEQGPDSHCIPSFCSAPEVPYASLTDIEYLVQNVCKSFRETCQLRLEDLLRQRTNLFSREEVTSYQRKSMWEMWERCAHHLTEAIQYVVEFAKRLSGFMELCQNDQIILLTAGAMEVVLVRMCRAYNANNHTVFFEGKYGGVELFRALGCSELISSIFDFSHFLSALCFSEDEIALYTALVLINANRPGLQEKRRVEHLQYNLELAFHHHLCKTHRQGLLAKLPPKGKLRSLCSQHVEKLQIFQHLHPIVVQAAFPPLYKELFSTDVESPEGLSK
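A Gal4/UAS one-hybrid system in insect cells: metallothionein-promoter Gal4–ROR gamma fusion plus Photinus luciferase reporter. Copper sulfate 700 uM final, 20 hr ambient incubation, luminescent detection after 10 min with reagent.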
Tau fibril ThT: inhibitors of human tau fibril formation, thioflavin T binding | recombinant tau K18 P301L, heparin-induced fibrillization, ThT fluorescence | Potency, µM (doses to about 57.4 µM), for the others: at the highest dose activity, negative = inhibition, most hits filed as inhibitors | P10636 | 270,000 compounds, 2.1% hits; further: nearly all actives have a fitted effect of over 55% in size
Target sequence (P10636 561-689 P618L limits assumed): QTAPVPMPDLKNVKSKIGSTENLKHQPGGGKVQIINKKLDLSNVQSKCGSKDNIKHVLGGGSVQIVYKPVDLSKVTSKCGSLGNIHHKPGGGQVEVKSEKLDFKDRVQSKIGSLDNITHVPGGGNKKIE
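Heparin-induced fibrillization of the P301L-mutant K18 repeat-domain fragment of human tau was followed by ThT binding in quantitative high-throughput format.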
Tau fluor cs: counter-screen for tau fibril formation inhibitors. 280,000 compounds, 0.93% hits. Potency, µM (highest dose often 57.7 µM), without a hit: at the highest dose activity change, negative = decrease. tau K18 P301L Alexa594 fluorescence, heparin fibrillization; further: nearly all actives have a fitted effect of over 55% in size
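Human tau K18 P301L (15 uM unlabeled, 0.24 uM Alexa 594-labeled) in 100 mM sodium acetate pH 7 with 20 uM heparin, 6 hr at 37 C. ThT 30 uM added, 1 hr ambient; Alexa 594 FP and total fluorescence read at 555/632 nm.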
Tau fibril FP: inhibitors of human tau fibril formation | P10636 | K18 P301L tau heparin fibrillization, Alexa594 FP, 6 h | Potency, µM (doses to about 57.7 µM), for inactives: top-dose activity, negative = inhibition, actives largely listed as inhibitors | 280,000 compounds, 0.39% hits; further: nearly all actives have a fitted effect of over 55% in size
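Read-out: fluorescence polarization of Alexa 594-labeled tau (0.24 uM), 555 nm excitation, 632 nm emission. Mixtures held 15 uM unlabeled K18 P301L, compound and 20 uM heparin, pH 7 acetate buffer, incubated 6 hr at 37 C.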
* marks the source's active call; other numbers are inactive results; ? = inconclusive; · = no result shown; [ ] = another dose, or the depositor's remark. Hits are enriched below; roughly 7.3% of the tested compounds scored in any of these assays. The call rests on the fitted dose curve; in most records, active means well fitted curve in the direction sought with a large enough effect; inconclusive means small, poorly fitted or top-dose-only effect, or another doubt; inactive means no such curve, though single readings can be large; an effect the other way counts as inactive or inconclusive. On the % scale 0 is the no-effect control and ±100 the full control effect; potency means the concentration at half of the fitted maximal effect.

SMILES	VP16 counter	RORg inh	Tau fibril ThT	Tau fluor cs	Tau fibril FP
CCOC(=O)OCC1OC(C#CC(C)(C)C)C=CC1OC(=O)OCC (configuration not stated)	4%[10 µM]	-3%[10 µM]	-11%[11.5 µM]	-12%[11.6 µM]	6%[11.6 µM]
O=C(Nc1cccc(Br)c1)Nc1nc2c(s1)CCCCCC2	·	·	-8%	3.5µM*[quencher]	?
Cc1nc([N+](=O)[O-])c(Br)n1Cc1ccc(Cl)c(Cl)c1	?	7.1µM*	-3%	-3%	7%
Cc1occc1-c1n[nH]c(=S)n1-c1ccccc1	?	?	0%	3%	1%
COc1ccc(CCNC(=S)NC(=O)c2ccccc2)cc1OC	7.1µM*	4.5µM*	-13%	-15%	-2%
COc1ccccc1[C@H]1C(c2cccc(C)c2)=NN(c2ccccc2)[C@@H]1CO	-5%	29%	-20%[81.4 µM]	?	?
CCOC(=O)C[n+]1c(C)sc2ccc(OC)cc21	?	?	28µM*	-19%	?
CC1=C(/C=C/C(C)=C/C=C/C(C)=C/C=C/C=C(C)/C=C/C=C(C)/C=C/C2=C(C)C(=O)C(O)CC2(C)C)C(C)(C)CC(O)C1=O (configuration not stated)	-1%	-3%	?	-5%	0%
CC(=O)N1CCC2(CCCN(Cc3cc(C(F)(F)F)cc(C(F)(F)F)c3)C2)CC1	14%	-2%	·	·	·
COc1ccccc1NCC(=O)N/N=C/c1c(O)ccc2ccccc12	2.8µM*	0.89µM*	·	·	·
O=C(c1ccc2c3c(cccc13)CC2)C1CCCN(Cc2cccnc2)C1 (configuration not stated)	10%	2%	-14%	-9%	-1%
Cn1c(O)c(N=NC(N)=S)c2ccccc21	3.2µM*	1.1µM*	·	·	·
COc1cc(/C=N/Nc2ccccc2[N+](=O)[O-])ccc1OC(=O)c1ccccc1F	2%	10%	?	-16%	8%
CC(C)NC(=O)c1nc2ccccc2s1	14%	35%	-4%	6%	8%
COc1ccccc1N1CCN(C(=S)Nc2cccc(C)c2)CC1	20µM*	5µM*	2%	2%	11%
O=C(CCCN1C(=O)/C(=C/c2ccccc2Cl)SC1=S)Nc1cccnc1	-101%	0.22µM*	·	·	·
CCOc1ccc(CC(=O)NNC(=S)NC)cc1	-1%	-37%	1%	5%	-2%
O=S(=O)(NCC(Nc1ccc(Cl)cc1)c1ccccc1)c1ccccc1 (configuration not stated)	?	114%	8%	8.9µM*[quencher]	-2%
CCOC(=O)CSc1nc2c(sc3ccc([N+](=O)[O-])cc32)c(=O)n1Cc1ccco1	5.6µM*	8.9µM*	-16%	-20%	18%
Cc1cccnc1CN1CCN(Cc2nc(C(c3ccccc3)c3ccccc3)no2)CC1	-25%	11µM*	-10%	-1%	8%
O=C(Nc1cccc(Cl)c1N1CCCCC1)c1ccc2c(c1)OCCO2	6%	-21%	-17%	-20%	-12%
O=C(Nc1ccccc1C(F)(F)F)N1CCC(CN2CCc3ccccc3C2)CC1	·	·	1%	1%	-5%
O=C1CNC(=S)N1Cc1ccccc1	-2%	-3%	-1%	3%	0%
COc1ccc(-c2cn[nH]c2-c2ccc(OCC(=O)NN)cc2O)cc1	-3%	-2%	·	·	·
CC(C)(C)N1C(=O)c2ccc(C(=O)Nc3nccs3)cc2C1=O	?	7.1µM*	-8%	-11%	-6%
SMILES	VP16 counter	RORg inh	Tau fibril ThT	Tau fluor cs	Tau fibril FP
Cc1ccc(-c2nc3ccccc3c(=O)n2O)cc1	14µM*	?	·	·	·
CCCOc1ccc(C(=O)NC(=S)N2CCN(c3cc4c(cc3F)c(=O)c(C(=O)O)cn4CC)CC2)cc1	-16%	1.8µM*	·	·	·
Sc1oc(-c2ccccc2)cc1C=Nc1ccccc1	18µM*	13µM*	8.9µM*	18µM*[quencher]	5%
O=C(Nc1cccc(C(F)(F)F)c1)c1cccnc1	5%	23%	0%	-5%	-3%
O=C1C(O)=C(O)C(=O)C(O)=C1O	-4%	-3%	13µM*	-22%	?
Cc1ccc(/C=N/Nc2nc(C)cc(C)n2)cc1	1%	10µM*	-14%	-6%	0%
O=S(=O)(c1ccc(NC(=S)N/N=C/c2ccc(O)c(O)c2)cc1)N1CCOCC1	-12%	-35%	?	?	2%
CCC(=O)N(CC)C1=C(O)c2ccccc2C(=O)C1=O	?	?	16µM*	?	?
O=C(Nc1ccc(Br)cc1)c1ccc(F)c(S(=O)(=O)NCc2cccs2)c1	10µM*	?	9%	?	?
S=C(NCCc1cccc(Cl)c1)NC1CCCCC1	5.6µM*	4.5µM*	·	·	·
CCCCn1c(SCC(=O)Nc2ccc(OC)cc2)nc2ccc(N3CCOCC3)cc2c1=O	10µM*	?	?	-28%	12%
CC(CNC(=O)c1cc(COc2ccc3ncccc3c2)on1)c1ccccc1 (configuration not stated)	10µM*	?	·	·	·
Cc1cc2c(cc1S(=O)(=O)Nc1cccc(Cl)c1C)n(C)c(=O)c(=O)n2C	·	·	9%	2%	4%
CC1Cc2ccccc2N1C(=O)CN1CCC(n2nnc3cc(C(F)(F)F)ccc32)CC1 (configuration not stated)	4µM*	39%	-3%	-3%	0%
c1ncc(CCCC2CCNCC2)[nH]1	13%	1%	·	·	·
Cc1cc(Cl)c(OCCCn2cncn2)c(Br)c1	1%	17%	-7%	-2%	-4%
FC(F)(F)c1cnc(C(c2ccccc2)c2ncn[nH]2)c(Cl)c1 (configuration not stated)	7%	-5%	-1%	2%	3%
CCNC(=S)N/N=C/c1c(Cl)cccc1Cl	2.8µM*	2.5µM*	-2%	5%	-8%
COc1cc2ccccc2cc1C(=O)N1CCN(c2nc3ccc(F)cc3s2)CC1	·	·	?	-18%	-8%
COc1ccc(CCNC(=O)c2ccc3nc(N4CCCCC4)sc3c2)cc1OC	?	2.2µM*	·	·	·

Source: PubChem BioAssay (National Center for Advancing Translational Sciences (NCATS))
